# Data from PubChem BioAssay (NCATS).
# Inconclusive results are not listed. Entries that show only a call come without a potency. A number with no mark means an inactive call. The source made the active and inactive calls. Calls come from the whole dose curve; as a rule, active = well fitted inhibition curve with a large enough effect; inconclusive = small, poorly fitted or top-dose-only effect; inactive = no such curve, though single readings can be large or run the other way.
# Experiments:
# [1] = system: Zika virus NS2B-NS3 protease (unlinked complex); assay: Primary screen GU Rhodamine qHTS for Zika virus inhibitors: Unlinked NS2B-NS3 protease assay (AID 1347159); conditions: Recombinant ZIKV NS2B-NS3 protease, Rhodamine110 substrate fluorescence; series mostly up to 107 µM; note: nearly all actives have a fitted effect of over 60% in size
# Method in brief: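 Enzyme 25 nM in Tris-HCl pH 8.0 + 0.01% Tween 20; compounds up to 114 microM, 15 min RT dark; + Rhod110 substrate 1.5 microM; read t0 and 15 min; delta fluorescence → % inhibition → 4-parameter Hill fit.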
# [2] = system: Zika virus NS2B-NS3 protease (linked construct); assay: Primary screen NINDS Rhodamine qHTS for Zika virus inhibitors (AID 1347160); conditions: purified NS2B-NS3 protease, Rhodamine110 substrate fluorescence; series mostly up to 57.1 µM; note: nearly all actives have a fitted effect of over 55% in size
# Method in brief: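 Enzyme (25 nM, linked NS2B-NS3) was preincubated 15 min with compound in 10 mM Tris-HCl pH 8.0, 0.01% Tween 20. Rhodamine110 substrate (1.5 microM) was then added and fluorescence read at start and after 15 min.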
# Potency is the fitted concentration of half-maximal effect.
smiles,measurement,setting,value
OC[C@H]1O[C@@H](n2cnc3c2NC=NC[C@H]3O)C[C@@H]1O,Potency,[1],inactive
same,Potency,[2],inactive
CC(=O)O[C@H]1CC[C@@]2(CI)C(=CC[C@@H]3[C@@H]2CC[C@]2(C)[C@@H]([C@H](C)CCCC(C)C)CC[C@@H]32)C1,"activity change, negative = inhibition",[1],13.5% [at 19.1 µM]
same,"activity change, negative = inhibition",[2],7.05% [at 10.7 µM]
COc1cc2c(Nc3ccc(Cl)c(Cl)c3F)ncnc2cc1OCC1C[C@@H]2CN(C)C[C@@H]2C1 (stereo partly specified),Potency,[1],inactive
same,Potency,[2],inactive
COc1cc2c(cc1O)C1(OC)Cc3ccc4c(c3C1N(C)CC2)OCO4 (stereo unspecified),Potency,[1],inactive
same,Potency,[2],inactive
CC(=O)O[C@H]1[C@H](Oc2ccccc2COC(=O)C2(O)C=CCCC2=O)O[C@H](CO)[C@@H](O)[C@@H]1O (stereo partly specified),Potency,[1],inactive
same,Potency,[2],inactive
COC(=O)[C@]12C(=O)C(C)=C(O)[C@@]1(C)C(C)=CC1[C@@]34CC[C@@H](OC(C)=O)C(C)(C)C3[C@H](C[C@]12C)OC4=O (stereo partly specified),Potency,[1],inactive
same,Potency,[2],inactive
CC1(C)CC2C(O)C3=C(CC(C)(O)C2C1)C(=O)OC3O (stereo unspecified),Potency,[1],inactive
same,Potency,[2],inactive
CNC(=O)c1ccc2cc([C@@]3(O)CCn4cncc43)ccc2c1,Potency,[1],inactive
same,Potency,[2],inactive
CC(=O)OCCC(C)CCC1C(C)(O)CCC2C(C)(C)CCCC21C (stereo unspecified),Potency,[1],8.91 µM (active)
same,Potency,[2],11.2 µM (active)
COCC(=O)N1CCc2cc(-c3csc(NC(=O)c4cc(OC)cc(OC)c4)n3)ccc21,Potency,[1],inactive
same,Potency,[2],inactive
CCOC(=O)[C@H]1O[C@@H]1C(=O)N[C@@H](CC(C)C)C(=O)NCCC(C)C,Potency,[1],inactive
same,Potency,[2],inactive
C=C1CC2C3(C)C(O)CC(=O)C(C)(C)C3C(OC(C)=O)C(OC(C)=O)C2(C)C2C(=O)OC(C)(C(=O)OC)C(=O)C12C (stereo unspecified),Potency,[1],inactive
same,Potency,[2],inactive
CCNC(=O)CCC/C=C\C[C@@H]1[C@@H](/C=C/C(O)CCc2ccccc2)[C@@H](O)C[C@@H]1O (stereo partly specified),Potency,[1],inactive
same,Potency,[2],inactive
COc1c(OC2OC(CO)C(O)C(O)C2O)ccc(O)c1C(=O)OCc1ccccc1O[C@@H]1O[C@H](CO)[C@@H](O)[C@H](O)[C@H]1O (stereo partly specified),Potency,[1],inactive
same,Potency,[2],inactive
CC(=O)OCC(=O)O[C@@H]1[C@H]2[C@@H](OC(=O)c3ccccc3)[C@@H](C)C[C@]2(O)[C@H](OC(C)=O)C2(C)[C@H]3CC(C)(C)C(=O)[C@@H]3CC1(OC(C)=O)[C@@H]2OC(C)=O (stereo partly specified),Potency,[1],inactive
same,Potency,[2],inactive
COc1cccc2c1CCC[C@H]2CN(C)CCc1ccc2ccoc2c1,Potency,[1],inactive
same,Potency,[2],inactive
CC(=O)O[C@@H]1[C@@H](OC(=O)/C=C/c2ccccc2)[C@H](C)O[C@@H](O[C@H]2[C@@H]3C=CO[C@@H](O[C@@H]4O[C@H](CO)[C@@H](O)[C@H](O)[C@H]4O)[C@@H]3[C@@]3(CO)O[C@@H]23)[C@@H]1OC(C)=O,Potency,[1],inactive
same,Potency,[2],inactive
O=C(O[C@H]1[C@@H]2C=CO[C@@H](O[C@@H]3O[C@H](CO)[C@@H](O)[C@H](O)[C@H]3O)[C@@H]2[C@@]2(CO)O[C@@H]12)c1ccc(O)cc1,Potency,[1],inactive
same,Potency,[2],inactive
CC1=C(C)C(=O)OC(C(C)C2C(O)CC3C4C5OC5C5(O)CC(OC6OC(CO)C(O)C(O)C6O)CC(O)C5(C)C4CCC32C)C1 (stereo unspecified),Potency,[1],inactive
same,Potency,[2],inactive
Cc1nnc(C(C)C)n1C1CC2CCC(C1)N2CC[C@H](NC(=O)C1CCC(F)(F)CC1)c1ccccc1 (stereo partly specified),Potency,[1],inactive
same,Potency,[2],inactive
O=C(OCc1cccc(O)c1O[C@@H]1O[C@H](CO)[C@@H](O)[C@H](O)[C@H]1O)C1(O)C(=O)C2C=CC1C1C=CC(=O)C(O)(C(=O)OCc3cccc(O)c3O[C@@H]3O[C@H](CO)[C@@H](O)[C@H](O)[C@H]3O)C21 (stereo partly specified),Potency,[1],inactive
same,Potency,[2],inactive
C[C@]12CCC(=O)C=C1[C@@H](O)C[C@@H]1[C@@H]2[C@@H](O)C[C@@]2(C)[C@H]1CC[C@]2(O)C(=O)CO,Potency,[1],inactive
same,Potency,[2],inactive
CC1CCC2(C)C(CC(O)C(O)C23CO3)C1(C)CCC1=CC(=O)OC1O (stereo unspecified),Potency,[1],inactive
same,Potency,[2],inactive
Cc1nn(C)c2c1C(c1ccc(C(F)(F)F)cc1)C(C#N)=C(N)O2 (stereo unspecified),Potency,[1],inactive
same,Potency,[2],inactive
C=CC1(C)C=C2C(=O)CC3C(C)(C)CCCC3(C(=O)O)C2(O)CC1 (stereo unspecified),Potency,[1],inactive
same,Potency,[2],inactive
C/C=C(\C)C(=O)O[C@@H](C)[C@H]1CC[C@]2(O)C3CCC4C[C@@H](OC5CC(OC)C(OC6CC(OC)C(OC7CC(OC)C(OC8OC(C)C(OC9OC(CO)C(O)C(O)C9O)C(OC)C8O)C(C)O7)C(C)O6)C(C)O5)CC[C@]4(C)C3[C@H](O)[C@@H](O)[C@]12C (stereo partly specified),"activity change, negative = inhibition",[1],-1.05% [at 19.1 µM]
same,"activity change, negative = inhibition",[2],6.1% [at 10.7 µM]
COc1ccc2c(c1)O[C@H](O[C@@H]1O[C@H](CO)[C@@H](O)[C@H](O)[C@H]1O)C(=O)N2,Potency,[1],inactive
same,Potency,[2],inactive
CO/N=C(/C(=O)N[C@@H]1C(=O)N2C(C(=O)O)=C(CSC(=O)c3ccco3)CS[C@H]12)c1csc(N)n1,Potency,[1],35.5 µM (active)
same,Potency,[2],25.1 µM (active)
CC(C)NC[C@H](O)COc1ccc(CCOCC2CC2)cc1,Potency,[1],inactive
same,Potency,[2],inactive
OC[C@H]1O[C@@H](OC(CCCCc2ccc(O)cc2)CCc2ccc(O)cc2)[C@H](O[C@@H]2OC[C@](O)(CO)[C@H]2O)[C@@H](O)[C@@H]1O (stereo partly specified),Potency,[1],inactive
same,Potency,[2],inactive
CC[C@H](/C=C/[C@@H](C)[C@H]1CC[C@H]2[C@@H]3CC=C4C[C@@H](O)CC[C@]4(C)[C@H]3CC[C@]12C)C(C)C,"activity change, negative = inhibition",[1],1.47% [at 11.5 µM]
same,"activity change, negative = inhibition",[2],7.22% [at 4.91 µM]
O=C(CCCCc1ccc2ccccc2c1)C(F)(F)F,Potency,[1],inactive
same,Potency,[2],inactive
COC1=Cc2c(nc3n(c2=O)C(C)C(=O)NC3(O)C(C)C)OC=C1 (stereo unspecified),Potency,[1],inactive
same,Potency,[2],inactive
C=C(C)C1CC2(CO)C(=CC1=O)CCC(O)C2C (stereo unspecified),Potency,[1],inactive
same,Potency,[2],inactive
COc1ccccc1-n1c(SCC(=O)Nc2nc3ccc(C)cc3s2)nc2c(c1=O)SCC2,Potency,[1],inactive
same,Potency,[2],inactive
C[C@@H]1O[C@@H](O[C@H]2[C@H](O[C@H]3CC[C@@]4(C)C(CC[C@]5(C)C4CC=C4C6CC(C)(C)CC[C@]6(C(=O)O[C@@H]6O[C@H](CO[C@@H]7O[C@H](CO)[C@@H](O[C@@H]8O[C@@H](C)[C@H](O)[C@@H](O)[C@H]8O)[C@H](O)[C@H]7O)[C@@H](O)[C@H](O)[C@H]6O)CC[C@]45C)[C@]3(C)CO)OC[C@H](O)[C@@H]2O)[C@H](O)[C@H](O)[C@H]1O (stereo partly specified),"activity change, negative = inhibition",[1],20.6% [at 19.1 µM]
same,"activity change, negative = inhibition",[2],37.8% [at 10.7 µM]
O=C(O)CCc1cc2ccoc2cc1O[C@@H]1O[C@H](CO[C@@H]2OC[C@](O)(CO)[C@H]2O)[C@@H](O)[C@H](O)[C@H]1O,Potency,[1],inactive
same,Potency,[2],inactive
COC(=O)C1=CO[C@@H](O[C@@H]2O[C@H](COC(=O)/C=C/c3cc(OC)c(O)c(OC)c3)[C@@H](O)[C@H](O)[C@H]2O)[C@@H]2C(CO)=CC[C@H]12,Potency,[1],inactive
same,Potency,[2],inactive
CC(C)(C)NCc1cc(Nc2ccnc3cc(Cl)ccc23)c2c(c1O)CCCC2,"activity change, negative = inhibition",[1],0% [at 1.28 µM]
same,outcome,[2],inactive [at 0.684 µM]
CC(C)[C@H]1CCC(CO)=C[C@@H]1/C=C(\CO)C(=O)O,Potency,[1],inactive
same,Potency,[2],inactive
COc1cc(/C=C/C(=O)OC2[C@H](O)CC(O)(C(=O)O)C[C@H]2O)ccc1O (stereo partly specified),Potency,[1],inactive
same,Potency,[2],inactive
CNC(=O)[C@H]1O[C@@H](n2cnc3c(NCc4ccc(N)c(I)c4)ncnc32)[C@H](O)[C@@H]1O,"activity change, negative = inhibition",[1],10.8% [at 19.1 µM]
same,outcome,[2],inactive [at 10.7 µM]
C=CC(C)(O)CO[C@@H]1O[C@H](CO)[C@@H](O)[C@H](O)[C@H]1O (stereo partly specified),Potency,[1],inactive
same,Potency,[2],inactive
COC(=O)C1=CO[C@@H](O[C@@H]2O[C@H](CO[C@@H]3O[C@H](COC(=O)/C=C/c4ccc(O)cc4)[C@@H](O)[C@H](O)[C@H]3O)[C@@H](O)[C@H](O)[C@H]2O)[C@@H]2C(CO)=CC[C@H]12,Potency,[1],inactive
same,Potency,[2],inactive
CC1OC(OC2C(C)OC(OC3C(OC(=O)/C=C/c4ccc(O)cc4)C(CO)OC(OC4(COC(=O)/C=C/c5ccc(O)cc5)OC(CO)C(O)C4O)C3OC3OCC(O)(CO)C3O)C(O)C2O)C(O)C(O)C1O (stereo unspecified),Potency,[1],inactive
same,Potency,[2],inactive
O=C(COc1ccc(Cl)cc1)NC1CCC(NC(=O)COc2ccc(Cl)cc2)CC1 (stereo unspecified),Potency,[1],inactive
same,Potency,[2],inactive
CC(C)(C)NCC(O)COc1cccc2c1CCCC2=O (stereo unspecified),Potency,[1],inactive
same,Potency,[2],inactive
C[C@@H]1C[C@H](O)/C=C/[C@H](O)[C@@H](O)CC(=O)O1,Potency,[1],inactive
same,Potency,[2],inactive
CCOC(=O)[C@H](CCc1ccccc1)N[C@@H](C)C(=O)N1C2CCCCC2C[C@H]1C(=O)O (stereo partly specified),Potency,[1],inactive
same,Potency,[2],inactive
CC(CO[C@@H]1O[C@H](COC(=O)/C=C/c2ccc(O)c(O)c2)[C@@H](O)[C@H](O)[C@H]1O)C1(O)COC(=O)C1 (stereo partly specified),Potency,[1],inactive
same,Potency,[2],inactive
C=C(C(=O)OC)C1CCC2(C)C(O[C@@H]3O[C@H](CO)[C@@H](O)[C@H](O)[C@H]3O)CC(=O)C(C)C2C1O (stereo partly specified),Potency,[1],inactive
same,Potency,[2],inactive
OC[C@H]1O[C@@H](OCCc2ccc(O)cc2)[C@H](O)[C@@H](O)[C@@H]1O,Potency,[1],inactive
same,Potency,[2],inactive
O=C1NC(Cc2ccc(O)cc2)C(=O)N2CCCC12 (stereo unspecified),Potency,[1],inactive
same,Potency,[2],inactive
CCNC(=O)[C@H]1O[C@H](n2cnc3c(NCC(c4ccccc4)c4ccccc4)nc(C(=O)NCCNC(=O)NC4CCN(c5ccccn5)CC4)nc32)[C@H](O)[C@@H]1O,Potency,[1],inactive
same,Potency,[2],inactive
Cc1nc2c(-c3cnc(N)nc3)nc(N3CCOCC3)nc2n1C(C)C,Potency,[1],inactive
same,Potency,[2],inactive
Cc1cc(N2CCCCC2)nc2ccccc12,Potency,[1],inactive
same,Potency,[2],inactive
Cc1ncc([N+](=O)[O-])n1CC(O)CN1CCOCC1 (stereo unspecified),Potency,[1],inactive
same,Potency,[2],inactive
C[C@@H]1CCC2C(C)(C)[C@H](O)CC[C@]2(C)[C@@]12Cc1c(O)cc3c(c1O2)CN(CCO)C3=O (stereo partly specified),Potency,[1],inactive
same,Potency,[2],inactive
